Experimental data from PubChem BioAssay.
Measured potencies and affinities stand elsewhere. Activity calls are given as the source filed them. Cut-off not given; nearly all actives show IC50 up to about 0.91 µM.

Each molecule was assayed against Calcium-dependent protein kinase 4 (Plasmodium falciparum (isolate 3D7)) (UniProt Q8IBS5) (assay: PfCDPK4 kinase inhibitors, biochemical, TCAMS library (AID 1159588)). Details: recombinant PfCDPK4, Kinase-Glo ATP depletion luminescence.
Chain of Calcium-dependent protein kinase 4 (Plasmodium falciparum (isolate 3D7)) (Q8IBS5 whole entry, looked up): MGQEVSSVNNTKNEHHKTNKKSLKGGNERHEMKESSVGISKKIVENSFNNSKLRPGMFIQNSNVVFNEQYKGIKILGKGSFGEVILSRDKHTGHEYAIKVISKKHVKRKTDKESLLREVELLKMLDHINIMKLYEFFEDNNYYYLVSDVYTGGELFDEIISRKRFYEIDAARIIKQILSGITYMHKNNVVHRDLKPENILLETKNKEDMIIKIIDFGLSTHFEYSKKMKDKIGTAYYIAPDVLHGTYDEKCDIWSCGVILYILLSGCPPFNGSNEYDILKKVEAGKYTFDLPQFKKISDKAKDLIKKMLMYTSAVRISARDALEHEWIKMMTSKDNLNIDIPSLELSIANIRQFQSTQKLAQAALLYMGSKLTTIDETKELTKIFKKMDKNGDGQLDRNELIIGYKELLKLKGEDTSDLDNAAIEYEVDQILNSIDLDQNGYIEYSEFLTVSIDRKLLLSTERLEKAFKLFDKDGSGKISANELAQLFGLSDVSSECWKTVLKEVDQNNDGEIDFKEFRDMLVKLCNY

outcome, inactive:
Cc1nc(-c2nc(NCc3ccncc3)ncc2-c2ccsc2)sc1C
CN(Cc1ccccc1)C1CCN(c2cc(NC(=O)c3cccc(F)c3)ccn2)CC1
FC(F)(F)c1ccc2nc(-c3ccc(-c4cccc(CN5CCC(CCN6CCCCC6)CC5)c4)cc3)[nH]c2c1
COCCCNC(=O)C1CCN(C(c2ccc(Cl)cc2)c2ccc(Cl)cc2)CC1
NOCCCOc1ccccc1
Cc1ccc(-c2ccc(NC(=O)N3CCc4cc(Br)c(N5CCN(C)CC5)cc43)cc2)cn1
CCC(C)(C)c1ccc(OCCCC(=O)Nc2ccc(Cl)c([N+](=O)[O-])c2)c(C(C)(C)CC)c1
C=C(C)C1CC=C(CN2CCC(N3CCc4cc(NC(=O)c5cc(C)on5)ccc43)C2)CC1 (centres undefined)
NC(=O)c1ccsc1NC(=O)CNC(c1ccc(F)cc1)c1cccs1 (centres undefined)
COc1ccc(NC(=O)Nc2ccc(-c3ccncc3)c(C(F)(F)F)c2)cc1N1CCN(C)CC1
Nc1nc(N)c2c(CCc3ccc(Cl)c(Cl)c3)cccc2n1
CC(C)(C)c1ccc(CNCC(C)(C)c2nc(-c3ccc(Cl)c(O)c3)c(-c3ccnc(N)n3)[nH]2)cc1
COc1ccc(Nc2nccc(-c3ccc(NC(=O)c4cc5cc(F)ccc5[nH]4)cc3)n2)cc1
CC(C)N(Cc1ccc(-c2ccc(C(F)(F)F)cc2)cc1)C(=O)Cn1c(CCc2cccc(F)c2F)cc(=O)c2ccc(CCCN3CCCCC3)cc21
O=C(Nc1cccc(CN2CCCN(Cc3ccc(O)cc3)CC2)c1)c1cc2ccccc2s1
O=C(Nc1ccc(OC2CCN(Cc3ccccc3)CC2)c(Cl)c1)c1ccc(F)cc1
CCN(CC)CCNc1ccnc2[nH]c3ccc(I)cc3c12
CN(C)c1nc2cc(-n3cnc4cc(-c5ccc(Cl)cc5)sc4c3=O)ccc2n1CCCN1CCCC1
Cc1[nH]c2ccccc2c(=O)c1Br
O=C(/C=C/c1ccc(Cl)c(Cl)c1)NCCCCCCN1CCN(C(=O)Nc2cccc(Cl)c2)CC1
Cc1cccc2[nH]c(-c3ccc(-c4cccc(CN5CCN(c6ccncc6)CC5)c4)cc3)nc12
CCCCc1cc(N2CCC(NC(C)=O)C2)nc(Nc2ccc(C)cc2)n1 (centres undefined)
CCOC(=O)CNC(=O)N(CCN(Cc1ccccc1)C(=O)NCC(=O)OCC)Cc1ccccc1
Cc1cccc2[nH]c(-c3cc(-c4cccc(Cl)c4)cnc3N)nc12
c1ccc(-c2ccc(-c3csc(Nc4ccncc4)n3)cc2)cc1
CC(C)N(CCOc1ccc2c(c1)N(C(=O)Nc1ccc(Cl)c(Cl)c1)CC2)C(C)C
Cn1c(/C=C/C(=O)NC2CCC(CCN3CCc4ccc(C#N)cc4CC3)CC2)cc2ccccc21 (centres undefined)
Cc1ccc(NC(=O)c2ccc3ncccc3c2)cc1OC1CCN(Cc2ccc(F)cc2)C1 (centres undefined)
CCc1nc(N)nc(N)c1-c1ccc(F)cc1
Cc1cc(NCCC(=O)NCCOc2ccccc2)nc(NCCOc2ccccc2)n1
CCNc1cc(C)nc(Nc2ccccc2)n1
Cc1cc(N(C)CCCN2CCCCC2)nc(Nc2ccc(Cl)cc2)n1
CC(C)(C)Oc1ccc(CC2NC3(C(=O)N(Cc4ccc(C(C)(C)C)cc4)c4ccccc43)C3C(=O)N(c4ccc(Br)cc4)C(=O)C23)cc1 (centres undefined)
Cc1ccc2[nH]c(C3CCCNC3)c(-c3ccncc3)c2c1 (centres undefined)
Cn1nc(-c2cccc(CNC3CCc4ccccc43)c2)c2cnc(NCCCN3CCCC3)nc21 (centres undefined)
Cc1ccc2c(c1)c(-c1ccccc1)c(-c1ccccc1)n2CC(O)CN1CCN(CC=Cc2ccccc2)CC1 (centres undefined)
O=C(CCN1CCCCC1)Nc1ccc(Nc2nccc(NCC(O)c3ccccc3)n2)cc1 (centres undefined)
CCc1ccc(N2C(=O)C3C(Cc4ccc(OC(C)(C)C)cc4)NC4(C(=O)N(Cc5ccccc5)c5ccc(F)cc54)C3C2=O)cc1 (centres undefined)
CCC[C@@H]([C@@H](CC1CCCCC1)C(=O)N[C@H](C(=O)Nc1nccs1)[C@H](C)O)N(O)C=O
